Pf growth 96h: P. falciparum growth inhibition at 96 hours; P. falciparum luciferase reporter growth, 96 h; Potency, µM (highest dose often 28.7 µM), for the others: at the highest dose activity change, negative = inhibition, actives largely listed as inhibitors; 320,000 compounds, 6.9% hits; also: potency is read from the fitted curve at half-maximal effect; % is scaled to controls: 0 for no effect and ±100 for the full control effect
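P. falciparum expressing integrated firefly luciferase, in erythrocytes at 2% hematocrit, 0.05% parasitemia, incubated with compounds 96 h at 37 C, 5% CO2. Growth inhibition read as loss of luminescence; two-generation exposure targets delayed-death apicoplast inhibitors.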
Pf growth 48h: P. falciparum growth inhibition at 48 hours (one generation); P. falciparum luciferase growth in erythrocytes, 48 h; Potency, µM (doses to about 28.7 µM), for inactives: at the top dose activity change, negative = inhibition, usual class: inhibitors; 310,000 compounds, 5.9% hits; also: potency is read from the fitted curve at half-maximal effect; % is scaled to controls: 0 for no effect and ±100 for the full control effect
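Growth was read as firefly luciferase luminescence after a 48 h, 37 C, 5% CO2 exposure of compounds to reporter-bearing P. falciparum cultures (0.1% parasitemia, 2% hematocrit final) in Albumax-supplemented RPMI 1640.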
HCV inhibitor: HCV inhibition; Huh7.5.1 HCVcc-Cre infection, luciferase reporter, 44 h; Potency, µM (series often up to 41.8 µM), for the others: at the top dose activity change, negative = inhibition, actives largely listed as inhibitors; 340,000 compounds, 3.4% hits; AID 651820; also: potency is read from the fitted curve at half-maximal effect; % is scaled to controls: 0 for no effect and ±100 for the full control effect
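HCVcc-Cre virus at an moi near 0.5 was added right after compound to cells cultured 4 h from seeding (1,000 cells/well). Luciferase activity was determined 44 h later, 15 min after substrate addition at RT.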
Shiga toxin inh: blocks Shiga toxin action in Vero cells; AID 2315; inhibition, % at 38.7 µM; Vero cells, Shiga toxin protein synthesis inhibition reporter; 290,000 compounds, 9.2% hits; in the data active = inhibition mostly above about 28%, no sharp cut-off; inactive = mostly below about 43%; also: 0% is about no effect
Cycloheximide cs: counter-screen hit for Shiga toxin inhibitors, cycloheximide. cell reporter, cycloheximide protein synthesis inhibition counterscreen. max response, %. 300,000 compounds, 12% hits. AID 2314; in the data active = max response mostly above about 13%, no sharp cut-off; inactive = mostly below about 14%; also: read at 38.3 µM for the half of the compounds with a filed dose; 0% is about no effect
AMA1 RON2 block: AMA1-RON2 (P. falciparum) interaction inhibition; AlphaScreen AMA1-biotinylated RON2 peptide binding; 360,000 compounds, 0.2% hits; Potency, µM (series often up to 58.2 µM), without a hit: top-dose activity change, negative = inhibition, hits mostly inhibitors;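 also: potency is read from the fitted curve at half-maximal effect; 0% = vehicle wells and -100% = peptide control; nearly all actives have a fitted effect of over 45% in size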
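AMA1 (3D7) with his tag at 25 nM final met compounds first, then biotinylated RON2 peptide at 25 nM; detection used donor plus acceptor beads, 10 µg/mL apiece, read by AlphaScreen after 30 min at room temperature.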
* hit, by the source's call; ! = a repeat was not active; [ ] = remark or other dose. The list is not random: actives were taken first. Their share in the collection is about 21%. Unless noted, calls follow the shape of the dose curve; as a rule, active = well fitted curve in the direction sought with a large enough effect; inconclusive = small, poorly fitted or top-dose-only effect, or another doubt; inactive = no such curve, though single readings can be large; an effect the other way counts as inactive or inconclusive.

Results for O=C(CNc1cccc(S(=O)(=O)N2CCCC2)c1)Nc1ccc(F)cc1F ?
Pf growth 96h: 9.3µM*; Pf growth 48h: 8.3µM*; HCV inhibitor: inconclusive; AMA1 RON2 block: -10%

Results for Cc1ccccc1NC(=O)CSc1nnc(NC(=O)c2ccco2)s1 ?
Pf growth 96h: 3%; Pf growth 48h: 24%; Shiga toxin inh: 0; Cycloheximide cs: -2; AMA1 RON2 block: 10%

Results for CSc1nc(N2CCN(c3ccccc3Cl)CC2)c2ccccc2n1 ?
Pf growth 96h: inconclusive; Pf growth 48h: inconclusive; HCV inhibitor: inconclusive; Shiga toxin inh: 14; Cycloheximide cs: 8; AMA1 RON2 block: -6%

What do the screens show for `COc1cc([N+](=O)[O-])c(C)cc1NC(=O)c1ccc(OC)c(OC)c1`?
AMA1 RON2 block: 0%

Results for Cc1cc(-c2nnc(CCC(=O)N(C)Cc3ccsc3)o2)no1 ?
Pf growth 96h: 5%; Pf growth 48h: -48%; HCV inhibitor: 8%; Shiga toxin inh: 34; Cycloheximide cs: 21*; AMA1 RON2 block: 0%

Results for O=C(NC(=S)Nc1cccc(NC(=S)NC(=O)c2ccco2)n1)c1ccco1 ?
Pf growth 96h: 1.3µM*; Pf growth 48h: -10%; HCV inhibitor: inconclusive; Shiga toxin inh: -1; Cycloheximide cs: 9; AMA1 RON2 block: -11%

Results for COc1cccc(N2CCN(c3ncccn3)CC2)c1 ?
Pf growth 48h: 98%; HCV inhibitor: 10%; Shiga toxin inh: 45*; Cycloheximide cs: 60*; AMA1 RON2 block: -4%

What do the screens show for `O=C(CCS(=O)(=O)c1ccccc1)Nc1ccc(-c2nc3ccccc3s2)c(O)c1`?
Pf growth 96h: 42%; Pf growth 48h: 19%; HCV inhibitor: -14%; Shiga toxin inh: 48*; Cycloheximide cs: 44*; AMA1 RON2 block: 16%

How did COc1cc(/C=N/Nc2ccc(Cl)c(C(=O)O)c2)ccc1OCC(=O)N1C(C)CCCC1C (stereo not drawn) do in these assays?
Pf growth 96h: inconclusive; Pf growth 48h: -8%; HCV inhibitor: 7%; Shiga toxin inh: 59*; Cycloheximide cs: 18; AMA1 RON2 block: 7%

How did O=C(NCCCCc1ccccc1)C1CC(c2ccc(C(F)(F)F)cc2)=NO1 (stereo not drawn) do in these assays?
Pf growth 96h: 82%; Pf growth 48h: 48%; HCV inhibitor: 12%; Shiga toxin inh: -3; Cycloheximide cs: -1; AMA1 RON2 block: 2%

Results for N/N=C(/Cc1nc2ccccc2[nH]1)c1ccc([N+](=O)[O-])cc1 ?
Pf growth 96h: 45%; Pf growth 48h: inconclusive; HCV inhibitor: inconclusive; Shiga toxin inh: 141*; Cycloheximide cs: 44*; AMA1 RON2 block: 73%

Results for NC(Cc1ccc(C(F)(F)F)cc1)c1csc(Nc2ccc(S(N)(=O)=O)cc2)n1 (stereo not drawn) ?
AMA1 RON2 block: 47%

How did Cn1c(Cl)cnc1C(O)c1ccccc1 (stereo not drawn) do in these assays?
Pf growth 96h: 6.6µM*; Pf growth 48h: 8%; HCV inhibitor: 3%; Shiga toxin inh: -10; Cycloheximide cs: 8; AMA1 RON2 block: 9%

Results for O=C(/C=C/c1ccc(Cl)cc1)N1CCN(c2c(Cl)cccc2[N+](=O)[O-])CC1 ?
Pf growth 96h: inconclusive; Pf growth 48h: -29%; HCV inhibitor: inconclusive; Shiga toxin inh: 20; Cycloheximide cs: -5; AMA1 RON2 block: -22%

Results for Cc1ccccc1-c1cc2nc(C)c(C)c(=O)n2[nH]1 ?
Pf growth 96h: 3%; Pf growth 48h: 7.4µM*; HCV inhibitor: -9%; Shiga toxin inh: 36*; Cycloheximide cs: 23*; AMA1 RON2 block: -6%

What do the screens show for `COc1ccccc1-c1cc(C(F)(F)F)nc(S(=O)(=O)CCCC(=O)Nc2cccnc2Cl)n1`?
Pf growth 96h: 8%; Pf growth 48h: inconclusive; HCV inhibitor: inconclusive; Shiga toxin inh: -8; Cycloheximide cs: 9; AMA1 RON2 block: -2%

Results for Cc1cccc(C)c1NC(=O)C(c1ccncc1)N1CCN(CCN(C)C)CC1 (stereo not drawn) ?
AMA1 RON2 block: -1%

Results for COc1cc(CNCc2ccco2)ccc1OCc1ccccc1 ?
Pf growth 96h: 108%; Pf growth 48h: 4%; HCV inhibitor: 11µM*; Shiga toxin inh: 61*; Cycloheximide cs: 33*; AMA1 RON2 block: -17%

How did CC(=O)c1cccc(NC(=O)CN2C(=O)NC(C)(c3ccc4c(c3)OCCCO4)C2=O)c1 (stereo not drawn) do in these assays?
Pf growth 96h: -1%; Pf growth 48h: inconclusive; HCV inhibitor: -20%; AMA1 RON2 block: 10%

What do the screens show for `CCCCCn1c(CN(C)Cc2ccccc2)nc2c1c(=O)n(C)c(=O)n2C`?
Pf growth 96h: 8%[5.75 µM]; Pf growth 48h: inconclusive; HCV inhibitor: 14µM*!; Shiga toxin inh: -8; Cycloheximide cs: -3; AMA1 RON2 block: inconclusive

What do the screens show for `COc1ccc(CNc2nc3nc(C)c(Cl)c(C)n3n2)cc1`?
Pf growth 96h: 39%; Pf growth 48h: 38%; HCV inhibitor: 16%; Shiga toxin inh: 56*; Cycloheximide cs: 35*; AMA1 RON2 block: 6%

Results for C/C(CC(=O)Nc1cccc(Br)c1)=N\NC(=O)c1ccc(O)cc1O ?
Pf growth 96h: -17%; Pf growth 48h: 12%; HCV inhibitor: -7%; Shiga toxin inh: 65*; Cycloheximide cs: 31*; AMA1 RON2 block: 65%

How did Cc1nc(N2CCN(Cc3ccc4c(c3)OCO4)CC2)c2oc3ccccc3c2n1 do in these assays?
HCV inhibitor: -8%; AMA1 RON2 block: inconclusive

Results for COc1ccc(NC(=O)CN(C)C(=O)c2cccc(S(=O)(=O)N3CCN(c4ccc(F)cc4)CC3)c2)cc1 ?
HCV inhibitor: 13µM*; AMA1 RON2 block: 3%

How did Cc1ccc(NC(=O)COC(=O)c2cccc(C)c2[N+](=O)[O-])cc1S(=O)(=O)N1CCCCC1 do in these assays?
HCV inhibitor: -4%; AMA1 RON2 block: -10%

What do the screens show for `O=C(NCCCn1ccnc1)c1csc2ccccc12`?
Pf growth 96h: 10µM*; Pf growth 48h: -14%; HCV inhibitor: -1%; Shiga toxin inh: -2; Cycloheximide cs: -2; AMA1 RON2 block: 11%

What do the screens show for `Cc1cccc(NC(=S)N(CCCN2CCOCC2)Cc2cn(C)c3ccccc23)c1`?
Pf growth 96h: inconclusive; Pf growth 48h: -5%; HCV inhibitor: -25%; Shiga toxin inh: -12; Cycloheximide cs: -3; AMA1 RON2 block: -16%

What do the screens show for `O=C(CSc1nc2ccccc2o1)NCc1ccc2c(c1)OCO2`?
Pf growth 96h: -14%; Pf growth 48h: 75%; HCV inhibitor: -15%; Shiga toxin inh: 27*; Cycloheximide cs: 15*; AMA1 RON2 block: 12%

High-throughput results from PubChem BioAssay.
